Screens: PubChem, National Center for Advancing Translational Sciences (NCATS)
Pf Dd2 inh = blocks in vitro growth of P. falciparum Dd2 | Potency, µM (doses to about 28.9 µM), for inactives: at the top dose activity, negative = inhibition, actives largely listed as inhibitors | P. falciparum Dd2 growth, SYBR Green, 72 h | 4.3% of 120,000 active; active = well fitted inhibition curve with a large enough effect;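 note: plate controls were DMSO vehicle for no effect and reference drug for full effect; nearly all actives have a fitted effect of over 65% in size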
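Readout: SYBR Green fluorescence, 485 nm excitation, 535 nm emission, after ~16 h lysis at 37C. Before that, Dd2-infected red cells (2.5% hematocrit) grew 72 h with compound, 29 uM top final concentration.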
Starred values were filed as active, the others as inactive; [ ] = dose if it differs, or a comment. The full list was thinned out, with hits kept by preference. Potency is the fitted concentration of half-maximal effect.

Results for Cc1nc(C2CCCN(C(=O)Cc3ccncc3)C2)cc(N2CCOCC2)n1 (configuration not stated) ?
Pf Dd2 inh: 0.5%

Results for C[C@@]12CO[C@@H](Cc3ccccc3)O[C@@H]1CC[C@]1(C)C2CC[C@@H](O)[C@H]1CC(=O)NCc1ccco1 (some centres not stated) ?
Pf Dd2 inh: inactive

What do the screens show for `CCOc1ccccc1CN1C[C@@H](CO)[C@H](NC(C)=O)C1`?
Pf Dd2 inh: -18.0%

Results for Cc1ccc(CCNC(=O)c2cc3n(n2)CC(c2ccc4c(c2)OCO4)OC3)cc1 (configuration not stated) ?
Pf Dd2 inh: inactive

How did CC(C)CC(=O)N1CCc2nnc([C@@H]3C[C@@H](O)CN3C)n2CC1 do in these assays?
Pf Dd2 inh: 5.5%

How did O=C(c1ccccn1)N1CCN(C(=O)c2nnn3c2COC(c2ccccc2)C3)CC1 (configuration not stated) do in these assays?
Pf Dd2 inh: inactive

How did CCc1cccc(C)c1Nc1c(-c2cccc(O)c2)nc2cnccn12 do in these assays?
Pf Dd2 inh: 8.91µM*

Results for Cc1ncc(CO)c(CN2CCC3(CC2)Cc2ccccc2CNC3=O)c1O ?
Pf Dd2 inh: -13.6%

How did CN(c1cc(=O)c2ccnc(-c3ccc(O)c(F)c3)c2o1)C1CCOCC1 do in these assays?
Pf Dd2 inh: -23.5%[44.1 µM]

Results for COCCOC1CCOC2(CCN(C(=O)c3ccc(C)nc3)CC2)C1 (configuration not stated) ?
Pf Dd2 inh: 37.0%

What do the screens show for `Cc1cnc(C(=O)NC2C[C@H]3CC[C@@H](C2)N3C(=O)c2ccccc2C)cn1` (some centres not stated)?
Pf Dd2 inh: -2.4%

How did CC1=C(C(=O)OC(C)C)C(c2cccc(F)c2)N2C(CC(=O)NCc3ccco3)=CSC2=N1 (configuration not stated) do in these assays?
Pf Dd2 inh: -15.6%

Results for O=C(c1ccccc1)N1CCC2(C1)C(=NC1CCCCC1)NC(=O)N2c1cc(F)cc(F)c1 (configuration not stated) ?
Pf Dd2 inh: 9.0%

How did COc1cccc(-c2cn3c(n2)N(C(=O)Cc2ccsc2)CCC3)c1 do in these assays?
Pf Dd2 inh: -2.0%

How did O=C(NCCc1ccc(Cl)cc1)C1CCc2nnc(C3CCN(C(=O)c4cccnc4)CC3)n21 (configuration not stated) do in these assays?
Pf Dd2 inh: inactive

What do the screens show for `CC(=O)Nc1ccc(NC(=O)c2ccc3c(c2)CCN3S(=O)(=O)c2ccc(Cl)cc2)cc1`?
Pf Dd2 inh: inactive

What do the screens show for `COc1ccccc1OCCn1cc(C(=O)c2cccs2)c2ccccc21`?
Pf Dd2 inh: inactive

What do the screens show for `CSc1ccccc1C(=O)N1CCOC(Cc2cccc(F)c2)C1` (configuration not stated)?
Pf Dd2 inh: -8.5%

What do the screens show for `COc1cc(C(=O)N2CCN(CCc3ccncc3)CC2)cc(OC)c1OC`?
Pf Dd2 inh: 14.1%

How did COc1ccc(NC(=O)CSc2cn(CC(=O)N3CCOCC3)c3ccccc23)cc1OC do in these assays?
Pf Dd2 inh: 13.0%

How did Cc1ccccc1Nc1c(-c2cccc(Cl)c2)nc2ncccn12 do in these assays?
Pf Dd2 inh: -2.9%

How did COC(=O)c1ccccc1NC(=O)Cn1cccc1-c1nc(-c2ccc(OC)c(F)c2)no1 do in these assays?
Pf Dd2 inh: 16.1%

Results for COc1ccc(-c2noc([C@@H]3C[C@H](NS(=O)(=O)c4ccccc4)CN3C)n2)cc1 ?
Pf Dd2 inh: inactive

Results for C=CCNC(=O)c1cccnc1N1CC2CC(C1)[C@H]1CCCC(=O)N1C2 (some centres not stated) ?
Pf Dd2 inh: -2.6%

What do the screens show for `CCCn1ncc(CN2CCC(Cc3cccc(C(F)(F)F)c3)(C(=O)OCC)CC2)c1C`?
Pf Dd2 inh: 12.6µM*

What do the screens show for `CCOC(=O)c1cccc(NC(=O)N2CC=C(c3c[nH]c4ccccc34)CC2)c1`?
Pf Dd2 inh: 6.31µM*

What do the screens show for `COc1cc(OC)c(N(C)C(=O)c2cc3c(s2)-c2ccccc2OC3)cc1Cl`?
Pf Dd2 inh: 8.91µM*

Results for COc1ccc(Nc2oc(-c3ccc(COc4ccccc4)o3)nc2C#N)cc1 ?
Pf Dd2 inh: -4.9%

Results for CCCC(O)c1nc2ccccc2n1CCCOc1ccc(Cl)cc1 (configuration not stated) ?
Pf Dd2 inh: 5.01µM*

Results for COc1ccc(C(=O)NCc2nnc3ccc(-c4ccc(C)c(C)c4)nn23)cc1F ?
Pf Dd2 inh: -15.7%

Results for O=C(NCc1ccc(F)cc1)c1nc(-c2cccc(C(F)(F)F)c2)c2cnccn12 ?
Pf Dd2 inh: 2.51µM*

Results for OC1(CN2CCN(c3nccs3)CC2)CCCNC1 (configuration not stated) ?
Pf Dd2 inh: -3.7%

How did CN1CCN(C(=O)c2cc3c(s2)CCN(C(=O)c2ccc(Cl)cc2)C3)CC1 do in these assays?
Pf Dd2 inh: 11.2µM*

How did Cc1cn2nc(C(=O)NCCCc3ccccc3)cc2c(N2CCCC2)n1 do in these assays?
Pf Dd2 inh: inactive

How did CN(C)c1ccc(C(=O)N2CCN(S(C)(=O)=O)[C@H](C(=O)N[C@@H](CC3CCCCC3)C(N)=O)C2)cc1 do in these assays?
Pf Dd2 inh: inactive

What do the screens show for `COc1ccc(CN2CC3(CCN(S(=O)(=O)Cc4ccccc4F)CC3)C2=O)cc1`?
Pf Dd2 inh: -1.0%

How did COc1ccc(OCc2ccc(-c3nc(C#N)c(N4CCCCC4)o3)o2)cc1 do in these assays?
Pf Dd2 inh: 9.3%

Results for Cc1ccc(CN(Cc2cccn2-c2nnc(N3CCCC3=O)s2)C(=O)Nc2cc(C)cc(C)c2)cc1 ?
Pf Dd2 inh: 3.16µM*

Results for Cc1c(C)n(Cc2ccc(F)cc2)c2ccc(C(=O)NCc3ccco3)cc12 ?
Pf Dd2 inh: 3.55µM*

What do the screens show for `O=C(Nc1ccccc1)C1=NO[C@@H]2CN(Cc3ccc4[nH]ccc4c3)C[C@H]12`?
Pf Dd2 inh: -1.9%[44.1 µM]

What do the screens show for `Cc1cn2nc(C(=O)N3CCC(C)CC3)cc2c(N(C)Cc2ccccc2)n1`?
Pf Dd2 inh: 11.2µM*

How did Cc1cccc(CNC(=O)c2c(C)noc2-c2ccc(OC(F)(F)F)cc2)c1 do in these assays?
Pf Dd2 inh: -9.0%

How did Cc1ccc2[nH]c(CN3CCN(CC4CCN(C)CC4)CC3)cc(=O)c2c1 do in these assays?
Pf Dd2 inh: 8.0%

Results for COc1cccc(-c2ncc3c(n2)OCCN(Cc2ccccc2)C3=O)c1 ?
Pf Dd2 inh: inactive

How did O=C(c1ccco1)N1CCC(Oc2cccc(F)c2)C1 (configuration not stated) do in these assays?
Pf Dd2 inh: inactive

What do the screens show for `CC(C)CC(=O)N1C[C@@H](Oc2ccccc2)C[C@@H]1C(=O)N1CCOCC1`?
Pf Dd2 inh: -6.8%

Results for CN(C)c1ccc(C(=O)N2CCN3C(=O)N(CC(N)=O)C(=O)[C@@H]3C2)cc1 ?
Pf Dd2 inh: -11.8%[44.1 µM]

Results for CS(=O)(=O)N1CCCN(C(=O)c2cccs2)CCNC(=O)CC1c1ccccc1 (configuration not stated) ?
Pf Dd2 inh: 14.9%

Results for CC1CCN(c2ccc(-c3cccc(N)c3)nn2)CC1 ?
Pf Dd2 inh: -11.9%

Results for O=C(Nc1cccc(F)c1)N1CCC(O)(c2csc(CN3CCc4ccccc4C3)n2)CC1 ?
Pf Dd2 inh: -2.6%

How did COCCn1c(=O)n([C@H]2CCCN(C(=O)c3cc(F)ccc3F)C2)c2ncccc21 do in these assays?
Pf Dd2 inh: 4.4%
